Experimental data taken from PubChem BioAssay AID1159580 (chemical genetic matrix, 2015).
In all, about 5,500 compounds went through this assay and about 2,000 (36%) were called active. Another 18% or so got no clear call; they are omitted. Rule as the data show it: active = normalized growth mostly below about 0.91 (no sharp cut-off); inconclusive = no clear call, values can overlap the other calls; inactive = mostly above about 0.92. Some of the results follow.

Assay: chemical genetic growth profiling, strain panel (AID 1159580);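 also: tested at 20 µM; growth read once vehicle control cultures reached saturation at 30 °C; 1 = growth at the plate median or of vehicle wells; lower values mean less growth of the strain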
Settings: growth OD

Measured: normalized growth

C=C1C2CC[C@H]3[C@]4(C)C[C@H](OC5OC(CO)C(OS(=O)(=O)O)C(OS(=O)(=O)O)C5OC(=O)CC(C)C)C[C@@H](C(=O)O)[C@H]4CC[C@]3(C2)[C@H]1O (some centres undefined)
inactive: S. cerevisiae deletion strains, locus YJR043C, strain POL32, stronger effect = lower value 1 | S. cerevisiae deletion strains, locus YJR075W, strain HOC1, stronger effect = lower value 1.01 | S. cerevisiae deletion strains, locus YKL009W, strain mrt4, stronger effect = lower value 0.984 | S. cerevisiae deletion strains, locus YKL068W, stronger effect = lower value 0.981 | S. cerevisiae deletion strains, locus YKL085W, strain MDH1 (second series), stronger effect = lower value 0.97 | S. cerevisiae deletion strains, locus YKL085W, strain MDH1, stronger effect = lower value 0.97 | S. cerevisiae deletion strains, locus YKL160W, strain elf1, stronger effect = lower value 0.984 | S. cerevisiae deletion strains, locus YKL190W, strain CNB1, stronger effect = lower value 1.01 | S. cerevisiae deletion strains, locus YKR001C, strain vps1, stronger effect = lower value 0.976 | S. cerevisiae deletion strains, locus YKR026C, strain gcn3, stronger effect = lower value 1.01 | S. cerevisiae deletion strains, locus YKR091W, strain srl3, stronger effect = lower value 1.01 | S. cerevisiae deletion strains, locus YLL001W, strain dnm1, stronger effect = lower value 1.03 | S. cerevisiae deletion strains, locus YLL026W, stronger effect = lower value 1.01 | S. cerevisiae deletion strains, locus YLL041C, strain sdh2, stronger effect = lower value 1.01 | S. cerevisiae deletion strains, locus YLR027C, strain aat2, stronger effect = lower value 1.01 | S. cerevisiae deletion strains, locus YLR039C, strain RIC1, stronger effect = lower value 0.99 | S. cerevisiae deletion strains, locus YLR058C, strain SHM2, stronger effect = lower value 1.01 | S. cerevisiae deletion strains, locus YLR102C, strain apc9, stronger effect = lower value 0.983 | S. cerevisiae deletion strains, locus YLR221C, strain rsa3, stronger effect = lower value 0.995 | S. cerevisiae deletion strains, locus YLR258W, strain gsy2, stronger effect = lower value 1.02 | S. cerevisiae deletion strains, locus YLR262C, strain YPT6 (second series), stronger effect = lower value 1.01 | S. cerevisiae deletion strains, locus YLR262C, strain YPT6, stronger effect = lower value 0.994 | S. cerevisiae deletion strains, locus YLR268W, strain sec22, stronger effect = lower value 0.987 | S. cerevisiae deletion strains, locus YLR320W, strain mms22, stronger effect = lower value 1.01 | S. cerevisiae deletion strains, locus YLR330W, strain CHS5, stronger effect = lower value 1.01 | S. cerevisiae deletion strains, locus YLR342W, strain FKS1 (second series), stronger effect = lower value 1.01 | S. cerevisiae deletion strains, locus YLR342W, strain FKS1, stronger effect = lower value 1.01 | S. cerevisiae deletion strains, locus YLR357W, strain rsc2, stronger effect = lower value 0.986 | S. cerevisiae deletion strains, locus YLR370C, strain arc18, stronger effect = lower value 1 | S. cerevisiae deletion strains, locus YLR371W, strain rom2, stronger effect = lower value 0.987 | S. cerevisiae deletion strains, locus YLR384C, strain iki3, stronger effect = lower value 0.991 | S. cerevisiae deletion strains, locus YLR418C, strain cdc73, stronger effect = lower value 1 | S. cerevisiae deletion strains, locus YML016C, strain PPZ1, stronger effect = lower value 1.01 | S. cerevisiae deletion strains, locus YML032C, strain rad52, stronger effect = lower value 0.984 | S. cerevisiae deletion strains, locus YML120C, strain ndi1, stronger effect = lower value 1.01 | S. cerevisiae deletion strains, locus YML124C, strain tub3, stronger effect = lower value 0.987 | S. cerevisiae deletion strains, locus YMR058W, strain fet3, stronger effect = lower value 1.01 | S. cerevisiae deletion strains, locus YMR078C, strain ctf18, stronger effect = lower value 0.982 | S. cerevisiae deletion strains, locus YMR125W, strain sto1, stronger effect = lower value 1.02 | S. cerevisiae deletion strains, locus YMR129W, stronger effect = lower value 0.992 | S. cerevisiae deletion strains, locus YMR205C, strain PFK2, stronger effect = lower value 1.03 | S. cerevisiae deletion strains, locus YMR223W, strain ubp8, stronger effect = lower value 0.977 | S. cerevisiae deletion strains, locus YMR231W, strain pep5, stronger effect = lower value 1.01 | S. cerevisiae deletion strains, locus YMR263W, strain SAP30, stronger effect = lower value 1.02 | S. cerevisiae deletion strains, locus YMR307W, strain GAS1, stronger effect = lower value 1.05 | S. cerevisiae deletion strains, locus YNL067W, strain RPL9B, stronger effect = lower value 1.02 | S. cerevisiae deletion strains, locus YNL071W, strain lat1, stronger effect = lower value 1.01 | S. cerevisiae deletion strains, locus YNL128W, strain TEP1, stronger effect = lower value 1.02 | S. cerevisiae deletion strains, locus YNL153C, strain GIM3, stronger effect = lower value 1.03 | S. cerevisiae deletion strains, locus YNL209W, strain ssb2, stronger effect = lower value 1 | S. cerevisiae deletion strains, locus YNL233W, strain BNI4, stronger effect = lower value 1.02 | S. cerevisiae deletion strains, locus YNL248C, strain rpa49, stronger effect = lower value 0.974 | S. cerevisiae deletion strains, locus YNL250W, strain rad50, stronger effect = lower value 0.972 | S. cerevisiae deletion strains, locus YNL271C, strain bni1, stronger effect = lower value 0.972 | S. cerevisiae deletion strains, locus YNL298W, strain CLA4, stronger effect = lower value 0.977 | S. cerevisiae deletion strains, locus YNL307C, strain MCK1, stronger effect = lower value 0.986 | S. cerevisiae deletion strains, locus YNL322C, strain KRE1 (second series), stronger effect = lower value 1 | S. cerevisiae deletion strains, locus YNL322C, strain KRE1, stronger effect = lower value 1.01 | S. cerevisiae deletion strains, locus YNR049C, strain mso1, stronger effect = lower value 1.01 | S. cerevisiae deletion strains, locus YNR052C, strain pop2, stronger effect = lower value 0.97 | S. cerevisiae deletion strains, locus YOL006C, strain TOP1, stronger effect = lower value 1.07 | S. cerevisiae deletion strains, locus YOL012C, strain htz1 0.954 | S. cerevisiae deletion strains, locus YOL147C, strain pex11, stronger effect = lower value 0.992 | S. cerevisiae deletion strains, locus YOR001W, strain rrp6, stronger effect = lower value 0.992 | S. cerevisiae deletion strains, locus YOR061W, strain CKA2, stronger effect = lower value 1.01 | S. cerevisiae deletion strains, locus YOR069W, strain VPS5, stronger effect = lower value 1.01 | S. cerevisiae deletion strains, locus YOR070C, strain gyp1, stronger effect = lower value 1 | S. cerevisiae deletion strains, locus YOR080W, strain dia2, stronger effect = lower value 1.02 | S. cerevisiae deletion strains, locus YOR083W, strain WHI5, stronger effect = lower value 0.976 | S. cerevisiae deletion strains, locus YOR106W, strain vam3, stronger effect = lower value 0.991 | S. cerevisiae deletion strains, locus YOR136W, strain idh2, stronger effect = lower value 0.988 | S. cerevisiae deletion strains, locus YOR144C, strain elg1, stronger effect = lower value 0.99 | S. cerevisiae deletion strains, locus YOR184W, strain ser1, stronger effect = lower value 0.958 | S. cerevisiae deletion strains, locus YOR265W, strain rbl2, stronger effect = lower value 1.01 | S. cerevisiae deletion strains, locus YOR270C, strain vph1, stronger effect = lower value 1.01 | S. cerevisiae deletion strains, locus YOR290C, strain snf2, stronger effect = lower value 0.986 | S. cerevisiae deletion strains, locus YOR316C, strain cot1, stronger effect = lower value 0.991 | S. cerevisiae deletion strains, locus YPL051W, strain arl3, stronger effect = lower value 0.995 | S. cerevisiae deletion strains, locus YPL055C, strain LGE1, stronger effect = lower value 1.05 | S. cerevisiae deletion strains, locus YPL078C, strain atp4, stronger effect = lower value 0.993 | S. cerevisiae deletion strains, locus YPL106C, strain sse1, stronger effect = lower value 1.01 | S. cerevisiae deletion strains, locus YPL240C, strain hsp82, stronger effect = lower value 1.01 | S. cerevisiae deletion strains, locus YPL241C, strain CIN2, stronger effect = lower value 1.02 | S. cerevisiae deletion strains, locus YPR119W, strain clb2, stronger effect = lower value 0.986 | S. cerevisiae deletion strains, locus YPR141C, strain kar3, stronger effect = lower value 0.969 | S. cerevisiae deletion strains, locus YPR163C, strain tif3, stronger effect = lower value 0.992 | S. cerevisiae deletion strains, locus YPR167C, strain met16, stronger effect = lower value 0.985 | S. cerevisiae deletion strains, strain wtn01, stronger effect = lower value 0.98 | S. cerevisiae strains, strain wild type, stronger effect = lower value 1.01
